From PubChem BioAssay AID1159580 (chemical genetic matrix, 2015)
Among all 5,500 compounds or so, about 2,000 (36%) were called active. About 18% were inconclusive and are not listed. Cut-off read from the data, not from the text of the source: active = normalized growth mostly below about 0.91 (no sharp cut-off); inconclusive = no clear call, values can overlap the other calls; inactive = mostly above about 0.92. This is one part of the list.

Assay: chemical genetic growth profiling, strain panel (AID 1159580);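 note: tested at 20 µM; growth read once vehicle control cultures reached saturation at 30 °C; 1 = growth at the plate median or of vehicle wells; lower values mean less growth of the strain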
Conditions: growth OD

Measured: normalized growth

c1coc(CNc2ncnc3nc[nH]c23)c1
inactive: S. cerevisiae deletion strains, locus YJR075W, strain HOC1, active compounds read low 1 | S. cerevisiae deletion strains, locus YKL009W, strain mrt4, active compounds read low 1.03 | S. cerevisiae deletion strains, locus YKL068W, active compounds read low 0.979 | S. cerevisiae deletion strains, locus YKL085W, strain MDH1 (second series), active compounds read low 1.01 | S. cerevisiae deletion strains, locus YKL085W, strain MDH1, active compounds read low 1.01 | S. cerevisiae deletion strains, locus YKL160W, strain elf1, active compounds read low 1.02 | S. cerevisiae deletion strains, locus YKL190W, strain CNB1, active compounds read low 0.994 | S. cerevisiae deletion strains, locus YKR001C, strain vps1, active compounds read low 1 | S. cerevisiae deletion strains, locus YKR026C, strain gcn3, active compounds read low 0.999 | S. cerevisiae deletion strains, locus YKR091W, strain srl3, active compounds read low 0.994 | S. cerevisiae deletion strains, locus YLL001W, strain dnm1, active compounds read low 1.01 | S. cerevisiae deletion strains, locus YLL026W, active compounds read low 0.999 | S. cerevisiae deletion strains, locus YLL041C, strain sdh2, active compounds read low 0.997 | S. cerevisiae deletion strains, locus YLR027C, strain aat2, active compounds read low 1 | S. cerevisiae deletion strains, locus YLR039C, strain RIC1, active compounds read low 1.01 | S. cerevisiae deletion strains, locus YLR058C, strain SHM2, active compounds read low 1 | S. cerevisiae deletion strains, locus YLR102C, strain apc9, active compounds read low 0.989 | S. cerevisiae deletion strains, locus YLR113W, strain HOG1, active compounds read low 0.993 | S. cerevisiae deletion strains, locus YLR221C, strain rsa3, active compounds read low 0.975 | S. cerevisiae deletion strains, locus YLR258W, strain gsy2, active compounds read low 0.996 | S. cerevisiae deletion strains, locus YLR262C, strain YPT6 (second series), active compounds read low 0.977 | S. cerevisiae deletion strains, locus YLR262C, strain YPT6, active compounds read low 0.981 | S. cerevisiae deletion strains, locus YLR268W, strain sec22, active compounds read low 0.97 | S. cerevisiae deletion strains, locus YLR320W, strain mms22, active compounds read low 1 | S. cerevisiae deletion strains, locus YLR330W, strain CHS5, active compounds read low 0.994 | S. cerevisiae deletion strains, locus YLR342W, strain FKS1 (second series), active compounds read low 1.02 | S. cerevisiae deletion strains, locus YLR342W, strain FKS1, active compounds read low 1.01 | S. cerevisiae deletion strains, locus YLR357W, strain rsc2, active compounds read low 0.98 | S. cerevisiae deletion strains, locus YLR370C, strain arc18, active compounds read low 0.993 | S. cerevisiae deletion strains, locus YLR371W, strain rom2, active compounds read low 0.99 | S. cerevisiae deletion strains, locus YLR384C, strain iki3, active compounds read low 1 | S. cerevisiae deletion strains, locus YLR418C, strain cdc73, active compounds read low 1 | S. cerevisiae deletion strains, locus YML016C, strain PPZ1, active compounds read low 1 | S. cerevisiae deletion strains, locus YML032C, strain rad52, active compounds read low 0.993 | S. cerevisiae deletion strains, locus YML120C, strain ndi1, active compounds read low 0.992 | S. cerevisiae deletion strains, locus YML124C, strain tub3, active compounds read low 1 | S. cerevisiae deletion strains, locus YMR058W, strain fet3, active compounds read low 0.998 | S. cerevisiae deletion strains, locus YMR078C, strain ctf18, active compounds read low 0.994 | S. cerevisiae deletion strains, locus YMR125W, strain sto1, active compounds read low 0.974 | S. cerevisiae deletion strains, locus YMR129W, active compounds read low 0.988 | S. cerevisiae deletion strains, locus YMR205C, strain PFK2, active compounds read low 1 | S. cerevisiae deletion strains, locus YMR223W, strain ubp8, active compounds read low 1.02 | S. cerevisiae deletion strains, locus YMR231W, strain pep5, active compounds read low 0.991 | S. cerevisiae deletion strains, locus YMR263W, strain SAP30, active compounds read low 0.986 | S. cerevisiae deletion strains, locus YMR307W, strain GAS1, active compounds read low 1.11 | S. cerevisiae deletion strains, locus YNL067W, strain RPL9B, active compounds read low 0.983 | S. cerevisiae deletion strains, locus YNL071W, strain lat1, active compounds read low 0.999 | S. cerevisiae deletion strains, locus YNL128W, strain TEP1, active compounds read low 0.99 | S. cerevisiae deletion strains, locus YNL153C, strain GIM3, active compounds read low 0.991 | S. cerevisiae deletion strains, locus YNL183C, strain NPR1, active compounds read low 0.914 | S. cerevisiae deletion strains, locus YNL209W, strain ssb2, active compounds read low 0.986 | S. cerevisiae deletion strains, locus YNL233W, strain BNI4, active compounds read low 1.01 | S. cerevisiae deletion strains, locus YNL248C, strain rpa49, active compounds read low 0.989 | S. cerevisiae deletion strains, locus YNL250W, strain rad50, active compounds read low 0.995 | S. cerevisiae deletion strains, locus YNL271C, strain bni1, active compounds read low 0.988 | S. cerevisiae deletion strains, locus YNL298W, strain CLA4, active compounds read low 1 | S. cerevisiae deletion strains, locus YNL307C, strain MCK1, active compounds read low 0.995 | S. cerevisiae deletion strains, locus YNL322C, strain KRE1 (second series), active compounds read low 0.992 | S. cerevisiae deletion strains, locus YNL322C, strain KRE1, active compounds read low 0.987 | S. cerevisiae deletion strains, locus YNR049C, strain mso1, active compounds read low 0.999 | S. cerevisiae deletion strains, locus YNR052C, strain pop2, active compounds read low 0.993 | S. cerevisiae deletion strains, locus YOL006C, strain TOP1, active compounds read low 0.981 | S. cerevisiae deletion strains, locus YOL012C, strain htz1 0.989 | S. cerevisiae deletion strains, locus YOL147C, strain pex11, active compounds read low 0.999 | S. cerevisiae deletion strains, locus YOR001W, strain rrp6, active compounds read low 1.01 | S. cerevisiae deletion strains, locus YOR061W, strain CKA2, active compounds read low 1 | S. cerevisiae deletion strains, locus YOR069W, strain VPS5, active compounds read low 1 | S. cerevisiae deletion strains, locus YOR070C, strain gyp1, active compounds read low 1 | S. cerevisiae deletion strains, locus YOR080W, strain dia2, active compounds read low 0.995 | S. cerevisiae deletion strains, locus YOR083W, strain WHI5, active compounds read low 1 | S. cerevisiae deletion strains, locus YOR106W, strain vam3, active compounds read low 1 | S. cerevisiae deletion strains, locus YOR136W, strain idh2, active compounds read low 0.996 | S. cerevisiae deletion strains, locus YOR144C, strain elg1, active compounds read low 0.99 | S. cerevisiae deletion strains, locus YOR184W, strain ser1, active compounds read low 0.997 | S. cerevisiae deletion strains, locus YOR231W, strain MKK1, active compounds read low 0.998 | S. cerevisiae deletion strains, locus YOR265W, strain rbl2, active compounds read low 0.996 | S. cerevisiae deletion strains, locus YOR270C, strain vph1, active compounds read low 0.99 | S. cerevisiae deletion strains, locus YOR290C, strain snf2, active compounds read low 0.991 | S. cerevisiae deletion strains, locus YOR316C, strain cot1, active compounds read low 0.989 | S. cerevisiae deletion strains, locus YPL051W, strain arl3, active compounds read low 0.996 | S. cerevisiae deletion strains, locus YPL055C, strain LGE1, active compounds read low 0.978 | S. cerevisiae deletion strains, locus YPL078C, strain atp4, active compounds read low 1.01 | S. cerevisiae deletion strains, locus YPL106C, strain sse1, active compounds read low 0.995 | S. cerevisiae deletion strains, locus YPL240C, strain hsp82, active compounds read low 1.02 | S. cerevisiae deletion strains, locus YPL241C, strain CIN2, active compounds read low 1 | S. cerevisiae deletion strains, locus YPL256C, strain CLN2, active compounds read low 0.965 | S. cerevisiae deletion strains, locus YPR119W, strain clb2, active compounds read low 0.999 | S. cerevisiae deletion strains, locus YPR141C, strain kar3, active compounds read low 0.981 | S. cerevisiae deletion strains, locus YPR163C, strain tif3, active compounds read low 1 | S. cerevisiae deletion strains, locus YPR167C, strain met16, active compounds read low 0.99 | S. cerevisiae deletion strains, strain wtn01, active compounds read low 0.986 | S. cerevisiae strains, strain wild type, active compounds read low 0.999
